Source: PubChem (National Center for Advancing Translational Sciences (NCATS))
NS1 inh: blocks influenza NS1 protein function. Potency, µM (titrated, usually from 46.1 µM), for the others: top-dose activity, positive = more growth. 0.4% of 270,000 active; calls by dose curve; further: potency means the concentration at half of the fitted maximal effect; actives are rising curves; nearly all actives have a fitted effect of over 50% in size
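A cell-based growth assay was used: compounds that relieve NS1-induced slow growth of budding yeast raise OD600. Assay medium was yeast nitrogen base with ammonium sulphate and -URA supplement, pH 6.0, with 2% galactose.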
AmpC detergent: blocks E. coli AmpC beta-lactamase in detergent assay. AmpC hydrolysis of nitrocefin, absorbance 480 nm, 0.01% Triton. Potency, µM (series often up to 114 µM), for the others: at the top dose activity change, negative = inhibition, hits mostly inhibitors. 0.041% of 370,000 active. P00811;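 further: potency means the concentration at half of the fitted maximal effect; 0% = no-compound wells and -100% = no-enzyme wells; nearly all actives have a fitted effect of over 25% in size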
Target sequence (P00811 whole entry, looked up): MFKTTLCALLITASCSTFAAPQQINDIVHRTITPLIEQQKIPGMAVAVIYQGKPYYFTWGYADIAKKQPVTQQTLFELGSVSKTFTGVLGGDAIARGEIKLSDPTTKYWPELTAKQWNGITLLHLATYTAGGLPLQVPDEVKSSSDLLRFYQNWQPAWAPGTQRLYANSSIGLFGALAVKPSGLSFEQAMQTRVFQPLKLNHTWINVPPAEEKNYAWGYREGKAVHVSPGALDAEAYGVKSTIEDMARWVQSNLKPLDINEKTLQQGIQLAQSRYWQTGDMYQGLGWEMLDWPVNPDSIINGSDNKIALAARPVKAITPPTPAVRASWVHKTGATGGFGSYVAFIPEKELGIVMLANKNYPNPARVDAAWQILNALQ
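AmpC (5.3 nM in the dispensed reagent) in 20 mM phosphate pH 7.0 with 0.01% (detergent screen) or 0.0001% Triton X-100 was preincubated with compounds for 15 min at room temperature. Nitrocefin was then added from an 800 uM solution, and hydrolysis was followed at 480 nm.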
Shiga inhibitor: inhibitors of Shiga toxin in Vero cells. Vero cells, Shiga toxin protein synthesis inhibition reporter. inhibition, % at 38.7 µM. 9.2% of 290,000 active; in the data active means inhibition mostly above about 28%, no sharp cut-off; inactive means mostly below about 43%; further: 0% is about no effect
AmpC inh no detg: AmpC beta-lactamase inhibition without detergent; AmpC nitrocefin hydrolysis, absorbance 480 nm, 0.0001% Triton; Potency, µM (titrated, usually from 57.1 µM), for the others: at the top dose activity change, negative = inhibition, hits mostly inhibitors; 0.52% of 330,000 active;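 further: potency means the concentration at half of the fitted maximal effect; plate controls were no compound for no effect and no enzyme for full effect; nearly all actives have a fitted effect of over 20% in size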
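AmpC (5.3 nM in the dispensed reagent) in 20 mM phosphate pH 7.0 with 0.01% (detergent screen) or 0.0001% Triton X-100 was preincubated with compounds for 15 min at room temperature. Nitrocefin was then added from an 800 uM solution, and hydrolysis was followed at 480 nm.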
CHX counter: counter-screen for Shiga toxin inhibitors: cycloheximide protein synthesis inhibition. cell reporter, cycloheximide protein synthesis inhibition counterscreen. max response, %. 12% of 300,000 active; in the data active means max response mostly above about 13%, no sharp cut-off; inactive means mostly below about 14%; further: read at 38.3 µM for the half of the compounds with a filed dose; 0% is about no effect
* hit, by the source's call; ? = inconclusive; . = no result given; + = active, no number; [ ] = dose if it differs, or a comment. The entries come from a sample that favours hits as a whole. Unless noted, the call rests on the fitted dose curve; in most records, active means well fitted curve in the direction sought with a large enough effect; inconclusive means small, poorly fitted or top-dose-only effect, or another doubt; inactive means no such curve, though single readings can be large; an effect the other way counts as inactive or inconclusive.

SMILES	NS1 inh	AmpC detergent	Shiga inhibitor	AmpC inh no detg	CHX counter
COc1ccc2nc(NC(=O)c3cccc(-c4cc5ccccc5oc4=O)c3)sc2c1	8.6%	?	43.1*	-26.7%	34.1*
O=C(Nc1cccc(Br)c1)c1cc2ccccc2o1	-133.9%	3.3%	105.6*	-38.0%	91.8*
Cc1cccc(-n2ncc3c(NCc4ccccc4)ncnc32)c1	-21.3%	-4.6%	+	-11.7%	28.6*
CCN(CC)CC(=O)Nc1ccc(C)cc1Br	3.4%	-1.9%	40.3*	-1.7%	26.7*
COc1ccc(CCNC(=S)N2CCC(C(N)=O)CC2)cc1	7.6%	-7.2%	-3.6	-18.2%	-1.1
Nc1c(-c2ccccc2)cc[nH]c1=O	.	.	-2.4	.	16.1
O=c1cc(-c2ccc3c(c2)OCCO3)oc2ccc(Cl)cc12	-5.4%	-3.8%	75.5*	-26.5%	46.6*
COc1cc(/C=N/NC(=O)c2cccc(S(=O)(=O)N3CCCC3)c2)cc(OC)c1O	.	-10.3%	.	-26.3%	.
Nc1nc2c(s1)CCCCCCCCCC2	-13.5%	-1.1%	1.5	-31.5%	-1.4
O=C(/C=C/c1ccccc1)NNC(=O)c1cccs1	0.1%	5.3%	38.4	-3.6%	23.4*
S=c1nc(-c2ccc(Br)cc2)oc2c1CCCC2	-0.1%	-5.6%	4.8	-19.6%	32.9
CC(C)c1ccc(OC(=O)c2cc(-c3ccc(Cl)cc3)on2)cc1	.	-5.8%	.	.	.
CCOC(=O)N1CCN(C(=O)CSCc2ccccc2Cl)CC1	-2.7%	-3.5%	44.5*	36.4%	26.2
CCCC(=O)N1CCCC(c2nc(-c3cccs3)no2)C1 (stereo not drawn)	-6.3%	?	86.1*	-2.1%	20.6*
C=CCNCCCCOc1ccc(OCc2ccccc2)cc1	0.2%	-2.0%	59.6*	19.2%	47.9*
CCOC(=O)N1CCC(N2CCCC(C(=O)c3ccccc3OC)C2)CC1 (stereo not drawn)	-2.4%	8.9%	-7.8	-8.5%	-1.8
CCC1CC=CC2C1C(=O)N(Cc1ccccc1)C2c1ccoc1 (stereo not drawn)	.	.	12.6	.	15.7
Cc1ccc(SCCC(=O)Nc2nccs2)cc1	.	-0.8%	60.7	-43.4%	9.5
CCN(CC)c1ccc2cc(-c3nc(-c4ccc(OC)cc4)cs3)c(=O)oc2c1	7.3%	?	1.9	-36.7%	-1.7
N#CC1=C(C=Nc2ccccc2O)CCC1	5.6%	-7.2%	-5.1	-11.2%	-2.9
COc1ccccc1C(CNc1ncccc1[N+](=O)[O-])N(C)C (stereo not drawn)	15.7%	9.1%	-6.4	21.3%	5.5
S=C(NC1CC1)N1CCc2ccccc2C1	0.2%	0.7%	-1.8	-9.8%[2.29 µM]	-1.3
COc1ccc(C(=O)c2sc3nc(-c4ccc(OC)cc4)ccc3c2N)cc1	13.5%	-4.2%	39.8	-34.4%	22.0*
Nc1cc(Cl)ccc1N1CCCC1	.	?	-4.6	-6.2%[11.4 µM]	-6.1
O=S(=O)(O)CCCc1cccc2ccccc12	0.0%	.	.	.	.
SMILES	NS1 inh	AmpC detergent	Shiga inhibitor	AmpC inh no detg	CHX counter
CC(=O)c1sc2nc(-c3cccs3)ccc2c1N	-5.7%	?	100.8*	-35.9%	45.9*
O=C1C=C(NCc2ccccc2)c2ccccc2C1=O	-66.1%	-2.1%	80.5*	-42.4%	56.2*
CCc1cc(=O)oc2cc(OC3CCCCC3=O)ccc12 (stereo not drawn)	2.3%	-9.3%	21.7	-5.1%	-2.4
CCc1cccc(C)c1NC(=O)CSc1nc(C)cc(C)c1C(=O)Nc1ccccc1	.	12.9%	.	.	.
O=C(Nc1nc2c(Br)cc(Br)cc2c(=O)s1)C1CCC1	2.2%	1.8%	-10.1	-31.2%	1.6
Cc1c(C)c2ccc(OC3CCCCC3=O)cc2oc1=O (stereo not drawn)	0.6%	?	25.6	-16.0%	24.3*
O=C(CNC(=O)c1ccco1)NNC(=O)c1cccc(Cl)c1	.	.	.	-14.2%	.
COc1ccc(-c2cc(O)cc(O)c2)cc1	-9.4%	0.5%	50.1*	-26.7%	33.4*
Nc1nonc1-c1noc(COc2ccccc2Cl)n1	-7.3%	-14.1%	82.8*	113.2%	22.7*
COc1cc(NC(=O)CSc2nnc(C)n3c2cc2oc(C)cc23)cc(OC)c1	.	-12.0%	.	.	.
